This is a sample that favours compounds with a hit; in the whole collection about 1.3% have one here.
LmPK inhibitor = LmPK (Leishmania mexicana) enzyme inhibition | Q27686 | purified LmPK, Kinase-Glo ATP luminescence, 1 h | Potency, µM (series often up to 57.5 µM), without a hit: at the highest dose activity change, negative = inhibition, actives largely listed as inhibitors | actives 0.37% (n = 290,000)
Target sequence (Q27686 whole entry, looked up): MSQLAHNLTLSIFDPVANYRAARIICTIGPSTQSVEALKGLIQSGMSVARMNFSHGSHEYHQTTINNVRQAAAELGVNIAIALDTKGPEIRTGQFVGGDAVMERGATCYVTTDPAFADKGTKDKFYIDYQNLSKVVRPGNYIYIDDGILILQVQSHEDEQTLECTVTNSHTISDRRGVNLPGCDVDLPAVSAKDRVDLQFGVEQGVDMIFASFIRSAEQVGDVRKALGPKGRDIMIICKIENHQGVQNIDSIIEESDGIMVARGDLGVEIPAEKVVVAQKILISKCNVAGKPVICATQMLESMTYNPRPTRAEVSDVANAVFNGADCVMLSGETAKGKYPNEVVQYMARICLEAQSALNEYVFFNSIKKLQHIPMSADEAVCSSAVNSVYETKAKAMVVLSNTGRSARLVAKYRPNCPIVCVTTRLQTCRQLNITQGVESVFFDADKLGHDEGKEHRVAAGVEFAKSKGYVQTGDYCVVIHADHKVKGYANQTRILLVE
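Kinase-Glo luminescence read after 1 h RT reaction of 0.1 nM LmPK with 0.5 mM PEP and 0.1 mM ADP. Activity scaled between uninhibited and enzyme-free controls.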
VACV Venus inh = inhibitors of vaccinia virus (Venus reporter) | Potency, µM (series often up to 36.5 µM), without a hit: at the highest dose activity change, negative = inhibition, usual class: inhibitors | AID 720580 | actives 0.46% (n = 330,000) | Vaccinia virus Venus reporter expression, fluorescence; calls by dose curve; tested in A549 cells; note: nearly all actives have a fitted effect of over 30% in size
TbPYK inhibitor = blocks Trypanosoma brucei pyruvate kinase | actives 0.12% (n = 410,000) | TbPYK enzyme, Kinase-Glo Plus ATP luminescence, 45 min | Potency, µM (titrated, usually from 76.8 µM), for inactives: top-dose activity, negative = inhibition, hits mostly inhibitors | Q57TT1 | AID 624173; note: nearly all actives have a fitted effect of over 50% in size
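TbPYK + substrate in 50 mM TEA pH 7.2, 100 mM KCl, 10 mM MgCl2, 0.05% BSA, 0.01% Tween-20; cpd pinned; ADP 130 uM final; 45 min RT; Kinase-Glo Plus 10 min; luminescence endpoint.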
AMA1-RON2 inh = inhibitors of Plasmodium falciparum AMA1-RON2 interaction; AlphaScreen AMA1-biotinylated RON2 peptide binding; Potency, µM (top dose mostly 58.2 µM), inactives show at the top dose activity change, negative = inhibition, usual class: inhibitors; actives 0.2% (n = 360,000); AID 720542;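 note: 0% = vehicle wells and -100% = peptide control; nearly all actives have a fitted effect of over 45% in size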
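AMA1 (3D7) with his tag at 25 nM final met compounds first, then biotinylated RON2 peptide at 25 nM; detection used donor plus acceptor beads, 10 µg/mL apiece, read by AlphaScreen after 30 min at room temperature.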
Vaccinia mCherry = vaccinia inhibition (mCherry reporter); Potency, µM (highest dose often 36.5 µM), for inactives: top-dose activity change, negative = inhibition, usual class: inhibitors; actives 0.63% (n = 310,000); Vaccinia virus mCherry reporter infection, fluorescence; calls by dose curve; tested in A549 cells; note: nearly all actives have a fitted effect of over 35% in size
RE007 growth inh = less growth of the S. pombe RE007 Vpr strain | actives 0.21% (n = 360,000) | Potency, µM (top dose mostly 92.2 µM), for the others: top-dose activity change, negative = less growth, usual class: inhibitors | S. pombe RE007 Vpr strain, BacTiter-Glo ATP luminescence, 24 h; active = well fitted falling curve with a large enough effect; inconclusive = small, poorly fitted or top-dose-only effect; inactive = no such curve, though single readings can be large or run the other way; note: nearly all actives have a fitted effect of over 50% in size
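Fission yeast strain RE007, carrying one chromosomally integrated HIV-1 vpr copy, was seeded at OD 0.01 in PMG+AL medium with 23 nL pinned compound. After 24 h at 30 °C and 99% humidity, viability was read by BacTiter-Glo luminescence.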
* = called active by the depositor; [ ] = dose if it differs, or a comment. Unless noted, calls come from the whole dose curve; as a rule, active = well fitted curve in the direction sought with a large enough effect; inconclusive = small, poorly fitted or top-dose-only effect, or another doubt; inactive = no such curve, though single readings can be large; an effect the other way counts as inactive or inconclusive. Unless noted, % is set by controls: 0 for no effect and ±100 for the full control effect; potency is the fitted concentration of half-maximal effect.

How did COc1cc(OC)c(C2CC(=O)N3CN(C)CSC3=C2C#N)cc1OC (centres undefined) do in these assays?
LmPK inhibitor: inconclusive; VACV Venus inh: -10%; TbPYK inhibitor: inconclusive; AMA1-RON2 inh: -4%; Vaccinia mCherry: -1%; RE007 growth inh: -8%

Results for O=C(CSCc1cccc(CSCC(=O)Nc2ccc3ccccc3c2)n1)Nc1ccc2ccccc2c1 ?
LmPK inhibitor: 5%; VACV Venus inh: 11µM*; TbPYK inhibitor: -10%; AMA1-RON2 inh: 1%; Vaccinia mCherry: 11µM*; RE007 growth inh: 6%

What do the screens show for `CCCCCCCNC(=O)C1(CC2CC(c3cccc(Br)c3)=NO2)CCNCC1` (centres undefined)?
LmPK inhibitor: 6%; VACV Venus inh: 11µM*; TbPYK inhibitor: 1%; AMA1-RON2 inh: -9%; Vaccinia mCherry: inconclusive; RE007 growth inh: 17%

How did Cc1cc(CNC(=O)c2cnn(-c3nccc(-c4cc(C)sc4C)n3)c2C2CC2)on1 do in these assays?
VACV Venus inh: -3%; Vaccinia mCherry: -3%

What do the screens show for `COC(=O)C1=C(C)NC(C)=C(C(=O)O[C@H]2CCN(Cc3ccccc3)C2)C1c1cccc([N+](=O)[O-])c1` (some centres undefined)?
TbPYK inhibitor: -7%

Results for C#CCOCCOCCOCCNc1nc(N2CCN(C(=O)CCCCCCCCCCNC(=O)[C@H](CCCCN)n3cc(C[C@@H](C)CC)nn3)CC2)nc(N2CCN(C(=O)CCCCCCCCCCNC(=O)[C@H](CCCN=C(N)N)n3cc(C[C@@H](C)CC)nn3)CC2)n1 ?
VACV Venus inh: 8.9µM*; TbPYK inhibitor: 2%; AMA1-RON2 inh: inconclusive; Vaccinia mCherry: inconclusive; RE007 growth inh: 4%

How did CC1CN(Cc2cccn2-c2cccnc2)Cc2cc(Cl)ccc2O1 (centres undefined) do in these assays?
VACV Venus inh: 2%; Vaccinia mCherry: -10%

Results for CN(C)c1ccc(-c2csc(C(C)(O)c3cccc(F)c3)n2)cc1 (centres undefined) ?
VACV Venus inh: -27%; TbPYK inhibitor: -6%; AMA1-RON2 inh: 16µM*; Vaccinia mCherry: -8%; RE007 growth inh: 13%

What do the screens show for `Oc1ccc(-c2n[nH]c(=S)n2Cc2ccco2)cc1`?
LmPK inhibitor: 11µM*; TbPYK inhibitor: inconclusive; AMA1-RON2 inh: 26%; RE007 growth inh: -8%

What do the screens show for `COc1ccc(CN2CCOc3ccc(CN4CCCCC4CO)cc3C2)c(OC)c1` (centres undefined)?
VACV Venus inh: -3%; Vaccinia mCherry: -5%

How did COc1ccccc1C1CN(Cc2cccc(C)n2)Cc2ccccc2O1 (centres undefined) do in these assays?
VACV Venus inh: -7%; Vaccinia mCherry: -19%

What do the screens show for `Cn1c(=O)c2c([nH]c(=S)n2Cc2ccc(Cl)cc2)n(C)c1=O`?
LmPK inhibitor: inconclusive; VACV Venus inh: 2%; TbPYK inhibitor: 3.5µM*; AMA1-RON2 inh: 0%; Vaccinia mCherry: inactive; RE007 growth inh: 9%

Results for COc1ccc(NC(=O)C(=S)N2CCCC2)cc1 ?
LmPK inhibitor: 0%; VACV Venus inh: -8%; TbPYK inhibitor: 1%; AMA1-RON2 inh: 13%; Vaccinia mCherry: -4%; RE007 growth inh: 16µM*

How did Cc1c(C(=O)NCc2ccc(F)cc2)sc2ncnc(NCC3CCCO3)c12 (centres undefined) do in these assays?
VACV Venus inh: -6%; Vaccinia mCherry: -19%

How did Cc1ccc(-c2n[nH]c(=S)n2Cc2ccccc2)cc1 do in these assays?
LmPK inhibitor: 13µM*; TbPYK inhibitor: inconclusive; AMA1-RON2 inh: 43%; RE007 growth inh: -5%

Results for Cc1cc(C)c2nc(NC(=O)c3ccc(S(=O)(=O)N4CCC(C)CC4)cc3)sc2c1 ?
VACV Venus inh: -6%; TbPYK inhibitor: -9%; Vaccinia mCherry: -3%

How did N/C(=N\OC(=O)c1ccc(Cl)cc1)c1nonc1N do in these assays?
LmPK inhibitor: 13µM*; VACV Venus inh: -6%; TbPYK inhibitor: -18%; AMA1-RON2 inh: -2%; Vaccinia mCherry: -19%; RE007 growth inh: -21%

What do the screens show for `NS(=O)(=O)c1ccc(N/N=C2/CCCCC2C2CCCCC2)c([N+](=O)[O-])c1` (centres undefined)?
LmPK inhibitor: -1%; VACV Venus inh: 16µM*; TbPYK inhibitor: -15%; AMA1-RON2 inh: -30%; Vaccinia mCherry: 20µM*; RE007 growth inh: 0%

What do the screens show for `CCOC(=O)Nc1ccc2c(c1)N(C(=O)CCN(CC)CC)c1ccccc1CC2`?
LmPK inhibitor: 7%; TbPYK inhibitor: -4%; AMA1-RON2 inh: -1%; RE007 growth inh: -5%

How did Cc1nonc1C(=O)N/N=C/c1cccc(O)c1 do in these assays?
LmPK inhibitor: 14µM*; VACV Venus inh: -5%; TbPYK inhibitor: -26%; AMA1-RON2 inh: 6%; Vaccinia mCherry: -9%; RE007 growth inh: -23%

Results for COc1ccc(N2CCC(CNC(=S)Nc3cc(C)cc(C)c3)C2)cc1 (centres undefined) ?
LmPK inhibitor: 5%; VACV Venus inh: -28%; TbPYK inhibitor: -21%; AMA1-RON2 inh: 6.3µM*; Vaccinia mCherry: inconclusive; RE007 growth inh: 8%

Results for Cc1ccc(-c2nnc(N3CCC(C)CC3)c3ccccc23)cc1C ?
LmPK inhibitor: 1%; VACV Venus inh: 13µM*; TbPYK inhibitor: 4%; AMA1-RON2 inh: -18%; Vaccinia mCherry: 28µM*; RE007 growth inh: -1%

What do the screens show for `COc1ccc(C(=O)CCN2CCc3cc(OC)c(OC)cc3C2)cc1`?
LmPK inhibitor: 0%; VACV Venus inh: -8%; TbPYK inhibitor: -9%; AMA1-RON2 inh: -15%; Vaccinia mCherry: -21%; RE007 growth inh: 25µM*

Results for NCCCNCCCCNC(=O)C(O)NC(=O)CCCCCCN=C(N)N (centres undefined) ?
TbPYK inhibitor: 0%

What do the screens show for `CCOc1ccc(N=Nc2c(=O)[nH]n3c(=O)cc(C)[nH]c23)cc1`?
LmPK inhibitor: 14µM*; VACV Venus inh: 3%; TbPYK inhibitor: -12%; AMA1-RON2 inh: -1%; RE007 growth inh: inconclusive

How did COCCC1CCCCN1Cc1nc(N2CCCC2)c2cc(OC)c(OC)cc2n1 (centres undefined) do in these assays?
VACV Venus inh: -14%; Vaccinia mCherry: inactive

How did COC(=O)c1c(C)oc2ccc(N(C(=O)c3ccncc3)S(=O)(=O)c3ccccc3)cc12 do in these assays?
LmPK inhibitor: -4%; VACV Venus inh: inconclusive; TbPYK inhibitor: -10%; AMA1-RON2 inh: -9%; RE007 growth inh: -4%

Results for Cc1cc(C=c2sc3nc4ccccc4n3c2=O)c(C)n1-c1ccccc1 ?
TbPYK inhibitor: 0%

How did COc1ccccc1C(=O)N1CCOc2ccc(CN3CCN(Cc4ccccn4)CC3)cc2C1 do in these assays?
VACV Venus inh: 3%; Vaccinia mCherry: -11%

High-throughput results: PubChem BioAssay, National Center for Advancing Translational Sciences (NCATS)
